Screening results: PubChem, The Scripps Research Institute Molecular Screening Center
hcDAF12 agonist – H. contortus DAF-12 activation, primary screen; HEK293 hcDAF-12 lit1-tk-luc reporter, luminescence; 0% DMSO, 100% Δ7-dafachronic acid; activation, % at 6.8 µM; hit rate 1.4% among 370,000; AID 652067;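 active = activation above the mean of all tested compounds plus 3 SD, cut at about 5.5% in these data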;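 note: 100% = response to 3 µM Δ7-dafachronic acid high control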
DAX1 inh-1 – inhibitors of human orphan nuclear receptor DAX1 (NR0B1); HEK293 Gal4-DAX1 luciferase reporter, luminescence; inhibition, % at 6.75 µM; hit rate 0.99% among 340,000; AID 504766;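 active = inhibition above the mean over all tested compounds plus 3 SD, cut at about 4.2% in these data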;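 note: 0% = DAX1-transfected cells with DMSO and 100% = empty-vector control cells with DMSO; inhibition shows as a rise in luminescence from relieved DAX1 repression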
Target sequence (P51843 207-470 limits assumed): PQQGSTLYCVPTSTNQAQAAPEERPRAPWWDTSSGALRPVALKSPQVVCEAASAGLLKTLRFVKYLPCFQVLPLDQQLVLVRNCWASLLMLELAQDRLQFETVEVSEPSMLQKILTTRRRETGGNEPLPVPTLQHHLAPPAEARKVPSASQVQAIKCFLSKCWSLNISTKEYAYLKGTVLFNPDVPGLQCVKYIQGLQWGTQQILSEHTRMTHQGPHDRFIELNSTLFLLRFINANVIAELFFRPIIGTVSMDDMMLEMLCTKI
hgDAF-12 ag – activates the H. glycines DAF-12 receptor ligand-binding domain. HEK293 GAL4-hgDAF12 UAS-luciferase reporter, agonist luminescence; normalized to butyrate control. activation, % at 6.8 µM. hit rate 1.8% among 370,000;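 active = activation above a cutoff set at the mean of all screened compounds plus 3 SD, cut at about 10% in these data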;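 note: 0% = DMSO wells and 100% = sodium butyrate wells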
DAX1 inh-2 – inhibitors of DAX1 repression of SF-1 activated StAR promoter; inhibition, % at 6.8 µM; HEK293T StAR-luciferase reporter, SF-1/DAX-1 repression relief; hit rate 1.1% among 370,000;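 active = inhibition above the mean over all tested compounds plus 3 SD, cut at about 3.6% in these data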;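 note: 0% = DAX-1 cells with DMSO and 100% = cells lacking DAX-1 with DMSO; higher inhibition means more luminescence from relief of DAX-1 repression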
ssDAF-12 act – S. stercoralis DAF-12 activation, primary screen; AID 652126; activation, % at 6.8 µM; hit rate 1% among 370,000; HEK293 ssDAF-12/GRIP1 lit1-tk-luc reporter, luminescence; % of 3 µM dafachronic acid response;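 active = activation above the mean over all tested compounds plus 3 SD, cut at about 0.9% in these data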;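 note: 0% = DMSO-only wells and 100% = 3 µM delta7-dafachronic acid wells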
The depositor's hits bear a star; . = not tested or not shown. An excerpt weighted towards active compounds, which were near 4.1% of everything screened.

SMILES	hcDAF12 agonist	DAX1 inh-1	hgDAF-12 ag	DAX1 inh-2	ssDAF-12 act
COc1ccccc1Cc1c(C2CCCCC2)nc2c(C)cc(Br)cn12	0	.	-1	-1	-1
COc1ccccc1CC(=O)NNS(=O)(=O)c1cccc([N+](=O)[O-])c1	-1	0	-3	0	-1
Cc1cc(C)cc(-c2nc(-c3ccncc3)no2)c1	3	1	3	1	-1
O=S1(=O)c2ccc(Br)cc2OC[C@H](Cc2ccccc2)N1Cc1cn(CCC2OCCCO2)nn1	0	.	2	0	-1
Cc1ccc2nc(-c3ccc(F)cc3)c(Cc3ccsc3)n2c1	2	.	10*	2	1
CC1(C)CC(=O)C=C(C2CC2)C1=O	0	.	5	1	-1
C=C(C1=CCN(S(=O)(=O)C(C)(C)C)[C@H]1CCO)c1ccccc1	0	5.8*	-1	-1	-1
C[C@H]1COc2cc(N3CCCC3)ccc2S(=O)(=O)N1C	-1	.	-3	-1	-1
S=c1[nH]nc(-c2cc(-c3ccccc3)n[nH]2)n1N=Cc1cccc(Oc2ccccc2)c1	-2	.	4	1	-1
CCn1c(CNC(=O)Cc2ccc(OC)cc2)nnc1SCC(=O)NC1CCCCC1	0	0	-1	0	1.0*
Cc1ccccc1C(=O)Nc1ccnn1C1CCN(Cc2c(C)n(C)c3ccccc23)CC1	6.1*	1	0	0	-1
O=C(c1cc2cc(Cl)ccc2oc1=O)N1CCCCCCC1	2	4.5*	0	0	-1
C/C(=N\O)c1ccc2c3c([nH]c2c1)CCCC3	-1	1	11*	0	-1
O=c1c2cc3cc(Cl)ccc3nc2ncn1Cc1ccc(Oc2ccccc2)cc1	5.9*	.	-1	-1	-1
C[C@H]1CN(c2ccc(N3CCNC[C@@H]3C)cc2C#N)CCN1Cc1ccccc1	0	.	3	-1	0
O=C(N/N=C/c1ccoc1)c1ccccc1	4	1	11*	6.4*	1.1*
O=C(NCC(c1ccccc1)c1ccccc1)[C@H](Cc1ccccc1)NC1(C(=O)NC2CCCCC2)CCCCCC1	-3	.	-1	.	-2
CC1Cc2ccccc2N1C(=O)c1ccc(Br)o1 (centres undefined)	3	2	8	3	0
CCn1ncc(C(=O)Nc2ccccc2C)c1C	2	0	3	1	-1
COc1cccc(NC(=O)CN(C)CC(=O)Nc2ccc3c(c2)OCO3)c1	-2	-1	-2	1	-1
Fc1ccc(N2CCN(C3=Nc4ccccc4Sc4ccccc43)CC2)cc1	-2	.	-7	-1	1.3*
CCOc1cccc2sc(N(CCN(CC)CC)C(=O)c3ccc(S(=O)(=O)N4CCCCC4)cc3)nc12	0	-1	0	0	2.0*
COC(=O)[C@H](C(C)C)N(Cc1cn(Cc2ccccc2)nn1)S(=O)(=O)c1ccc(F)cc1Br	-3	.	2	0	-2
Cc1cc2ncc(-c3ccc(Cl)cc3)cn2n1	2	2	11*	3.7*	-1
Cc1c(CC(=O)Nc2ccc(Cl)cc2)sc2ccc(Cl)cc12	0	6.4*	2	0	-1
SMILES	hcDAF12 agonist	DAX1 inh-1	hgDAF-12 ag	DAX1 inh-2	ssDAF-12 act
O=C1CC(NNc2ccccc2)C(=O)N1c1ccccc1 (centres undefined)	6.3*	2	0	1	0
Cc1[nH]nc2c1C(c1ccc(Br)cc1)N(c1ccccc1)C2=O (centres undefined)	0	.	-4	0	-1
CC1=C(C(=O)NC(C)CCc2ccccc2)C2(CCC(C)CC2)OC1=O (centres undefined)	1	5.1*	-1	0	-1
Cc1cn2nc(N)c3ccccc3c2n1	3	-1	1	-1	-1
[O-]c1n[n+](-c2ccc(Cl)cc2Cl)cc2ccccc12	-1	4.4*	-1	0	-1
Cc1ccc(CNC(=O)Nc2ccccc2)c(C)c1	1	0	13*	1	0
CCN(C(=O)CN1CCN(c2nc(-c3ccccc3)cs2)CC1)c1ccccc1C	-2	.	-5	-2	-2
O=C(c1cc(-c2ccc(Cl)c(Cl)c2)on1)N1CCCCC1	2	1	7	1	0
C/C(=N\Nc1ccc(Cl)c(C(=O)O)c1)c1cccs1	1	3	5	3	0
COc1ccc(OC)c(CNS(=O)(=O)c2ccccc2Br)c1	-1	.	1	0	-1
c1ccc(Oc2ccc(-c3ccn[nH]3)cc2)cc1	3	4.6*	8	1	1
O=C(OCCN1CCN(C2CN(Cc3cn(Cc4cccc(F)c4)nn3)S(=O)(=O)C2)CC1)c1cc2ccccc2o1 (centres undefined)	0	.	2	0	-1
N#CC1=C(N)Oc2c(ccc3cccnc23)C1c1ccccc1 (centres undefined)	-2	0	-2	-2	-1
COc1cccc(/C=N/n2c(SC)nnc2-c2ccccc2)c1OC	-1	-1	0	1	-1
Cc1onc(-c2ccccc2)c1C(=O)N1CCN(C(=O)C(=O)c2cccc(C(F)(F)F)c2)CC1	-1	.	-3	-1	-1
COc1cc(/C=C2\Oc3cc(O)ccc3C2=O)ccc1O	2	7.4*	9	4.3*	-1
COC(=O)[C@]1(CNC(=O)C(F)(F)F)CC(=O)N(C)[C@@H]1c1ccccc1	0	.	5	0	-1
CC(=O)c1cccc(NC(=O)NCc2ccc3c(c2)OCO3)c1	-2	2	0	-3	-1
CCc1cc2c(=O)c(-c3cscn3)coc2cc1O	5.7*	0	11*	1	1.0*
CC(=O)c1cccc(NC(=O)c2ccoc2C)c1	-1	0	-3	0	-1
O=C(NC(=S)Nc1cccc(O)c1)c1ccco1	0	4	10	1	1.7*
Cc1nc2nc(C)c(NS(=O)(=O)c3ccc(Cl)cc3)c(=O)n2[nH]1	6.4*	0	4	0	0
COc1ccc(C=C(C(C)=O)C(=O)c2ccccc2)cc1	-1	.	4	-2	-1
CC(CCN1CCC(C(O)(c2ccccc2)c2ccccc2)CC1)Oc1ccc(C#N)cc1F (centres undefined)	6.0*	.	-3	0	-1
O=C(c1ccccc1)n1ccc2ccc(-c3ccc4ccn(C(=O)c5ccccc5)c4c3)cc21	2	.	1	0	0
